Source: PubChem BioAssay AID1981 (Southern Research Specialized Biocontainment Screening …, 2009)
About 480 (22%) of roughly 2,200 compounds were called active. No rule for the calls is given here. A selection follows. Measured potencies and affinities stand elsewhere.

Assay: S. Typhimurium GFP fluorescence modified counterscreen for PhoP regulon inhibitor project dose response (AID 1981)
Settings: 4 h; series mostly up to 150 µM

| Structure (SMILES) | outcome |
| --- | --- |
| CCn1c(CNC(=O)c2cccc(C)c2)nc2ccccc21 | inactive |
| S=c1nc(-c2ccccc2)oc2c1CCCC2 | inactive |
| CCC(=O)c1cn(Cc2ccc(C#N)cc2)c2ccccc12 | inactive |
| O=c1c2oc3ccccc3c2ncn1Cc1ccc(Cl)cc1 | inactive |
| Cc1[nH]n(-c2ncc(-c3ccc(Cl)cc3)s2)c(=O)c1C(c1ccc(Cl)cc1)C(C#N)C#N (stereo not drawn) | inactive |
| Cc1ccc(-n2nc(C)c(C3C(C#N)=C(N)Oc4c3c(=O)oc3ccccc43)c2Cl)cc1 (stereo not drawn) | inactive |
| Cc1snc(S(=O)(=O)/C(C#N)=N\Nc2ccccc2)c1C#N | inactive |
| COc1ccc(CCC(=O)N2CCC3(CC2)OCCO3)cc1 | inactive |
| O=C(Nc1ccc2snnc2c1)Nc1cccc2ccccc12 | inactive |
| CC1OC(Nc2cccc3ccccc23)C(O)C(O)C1O (stereo not drawn) | inactive |
| CC(C(=O)Nc1cc([N+](=O)[O-])ccc1Cl)N1CCN(c2ccccc2O)CC1 (stereo not drawn) | inactive |
| CCCCNC(=O)Oc1cccc(N2CCCC2=O)c1 | inactive |
| CCOC(=O)c1sc(NC(=O)Nc2ccc(Cl)cc2)cc1C | inactive |
| Cc1ccnc2nc(C(=O)Nc3ccc4c(c3)OCO4)nn12 | inactive |
| CC(C)c1ccc(NC(=O)Nc2cc3sccc3n2C)cc1 | inactive |
| CCOC(=O)CN(C)Cc1c[nH]c2ccccc12 | inactive |
| Cc1[nH][nH]c(=O)c1C(c1ccc(O)c([N+](=O)[O-])c1)c1c(C)[nH][nH]c1=O | inactive |
| CCCc1[nH][nH]c(=O)c1C(c1ccc(Br)cc1)C(C#N)C#N (stereo not drawn) | inactive |
| O=c1[nH][nH]c(-c2ccccc2O)c1C(C[N+](=O)[O-])c1cccc(Cl)c1 (stereo not drawn) | inactive |
| CCCCCC(=O)Nc1ccc2ccccc2c1 | inactive |
| O=C(CSc1nnc(-c2ccc(O)cc2)n1-c1ccccc1)CC(=O)Nc1ccccc1 | inactive |
| O=C(O)CCc1nnc2n(Cc3ccc(F)cc3)c(=O)c3ccccc3n12 | inactive |
| COc1cc(CNc2ccc(CNc3ncn[nH]3)cc2)ccc1OCC(=O)NC(C)(C)C | inactive |

| Structure (SMILES) | outcome |
| --- | --- |
| O=S(=O)(NCc1ccccc1)c1cccc(S(=O)(=O)N2CCOCC2)c1 | inactive |
| Cn1c(CC(=O)Nc2ccc(Cl)c(Cl)c2)nnc1SCC(=O)Nc1nccs1 | inactive |
| O=C(COC(=O)c1n[nH]c2ccccc12)NC(=O)NC12CC3CC(CC(C3)C1)C2 | inactive |
| Oc1ccc(C=Nc2cccc3ncccc23)c(O)c1 | inactive |
| O=C(COc1ccccc1)NC(=S)Nc1ccc2c3c(cccc13)CC2 | inactive |
| Cc1c(C)n(Cc2ccccc2)c2ncnc(NN)c12 | inactive |
| O=C(NCCCN1CCCC1=O)c1ccc(Cl)c(NS(=O)(=O)c2ccc(F)cc2)c1 | inactive |
| Cc1ccc(NC(=O)C(=O)NCCOc2ccccc2Cl)cc1 | inactive |
| CN(CCC(=O)Nc1ccc(Br)cc1)Cc1ccccc1 | inactive |
| COc1ccccc1CC(=O)N1CCN(c2ccccn2)CC1 | inactive |
| COC(=O)c1ccc2nc(C(F)(F)F)[nH]c2c1 | inactive |
| O=c1cc(-c2ccc([N+](=O)[O-])cc2)nc2cc(-c3ccc(Cl)cc3)[nH]n12 | inactive |
| COC(=O)c1c(C(=O)OC)c(-c2cccc(C)c2)n2c1CS(=O)(=O)C2 | inactive |
| O=C(NCc1ccc2c(c1)OCO2)c1ccc(-n2cnnn2)cc1 | inactive |
| COC(=O)c1ccccc1NC(=O)CS(=O)(=O)Cc1nc(-c2ccc(C)cc2)oc1C | inactive |
| COCCn1cc(C(=O)N2CCC(C)CC2)c2c3ccccc3n(C)c2c1=O | inactive |
| C=CCNc1ncnc2c1[nH]c1ccc(Cl)cc12 | inactive |
| C=CCNc1ncnc2c1[nH]c1ccc(C)cc12 | inactive |
| O=c1cc(Cc2ccccc2)[nH]c(=S)[nH]1 | inactive |
| CCNC(=O)COC(=O)CCC(=O)c1cccs1 | inactive |
| Cc1cccc(OCC(=O)N2CCN(Cc3ccncc3)CC2)c1 | inactive |
| O=C(CN(c1ccc(F)cc1)S(=O)(=O)c1ccc2c(c1)OCCO2)NCc1cccnc1 | inactive |
| COc1ccc(-c2ccc3c(N)c(C(=O)c4cccc(OC)c4)sc3n2)cc1 | inactive |

| Structure (SMILES) | outcome |
| --- | --- |
| N#Cc1nc(-c2ccco2)oc1NCCCN1CCOCC1 | inactive |
| CCSc1cc(N2CCCC2)nc(-c2cccc(C)c2)n1 | inactive |
| COc1cccc(-n2c(SCC(=O)Nc3ccc4c(c3)CCC4)nc3ccccc3c2=O)c1 | inactive |
| CCOc1ccc(NC(=O)CCC(=O)n2nc(C)cc2C)cc1 | inactive |
| Cc1ccc(CNC(=O)C2CCCN(S(=O)(=O)c3c(C)noc3C)C2)cc1 (stereo not drawn) | inactive |
| O=C(c1ccccc1S(=O)(=O)NCc1ccccc1)N1CCCC1 | inactive |
| CC(=O)Nc1ccc(-n2nnnc2SCC(=O)Nc2cccc(NC(=O)c3ccco3)c2)cc1 | inactive |
| O=[N+]([O-])c1ccccc1/C=N/N1CCN(c2ccncc2S(=O)(=O)N2CCCCC2)CC1 | inactive |
| C=CCNC(=O)CC(=O)N/N=C/c1ccc(C(=O)OC)cc1 | inactive |
| Cc1ccc(Cn2c(=N)n(CC(=O)c3ccc([N+](=O)[O-])cc3)c3ccccc32)cc1 | inactive |
| COc1ccc(/C=N/NC(=O)CC(=O)NCc2cccnc2)cc1 | inactive |
| Cc1ccc(C(=O)NC(=S)Nc2cccc3c(C)cc(C)nc23)cc1 | inactive |
| COC(=O)c1ccc(Nc2cc(C)nc3ccccc23)cc1 | inactive |
| COc1ccc2nc(-c3ccccc3)cc(OC)c2c1 | inactive |
| CN1c2ccccc2C(C)(C)[C@]12C=Cc1cc(O)ccc1O2 | inactive |
| CC(=O)Nc1cccc(OC(=O)c2ccoc2C)c1 | inactive |
| Nc1ccc(C2(c3ccc(N)cc3)c3ccccc3-c3ccccc32)cc1 | inactive |
| Cc1ccc(C(=O)NCC(=O)OCC(=O)N2CCCc3ccccc32)cc1 | inactive |
| O=C(N/N=C/c1cn(-c2ccccc2)nc1-c1ccc(F)cc1)c1ccc2c(c1)OCO2 | inactive |
| O=C(NNC(=O)c1ccccc1-n1cccc1)c1ccc(Cl)c(Cl)c1 | inactive |
| O=C(Cn1ncc2c(=O)oc3ccccc3c21)N1CCN(c2ccccn2)CC1 | inactive |
| O=C1c2ccccc2C(=O)N1Cc1nc(-c2ccccn2)no1 | inactive |
| CC(C)Nc1cc(C(F)(F)F)nc(-c2ccccn2)n1 | inactive |

| Structure (SMILES) | outcome |
| --- | --- |
| N#Cc1ccc(N=c2ssnc2Cl)cc1 | inactive |
| CC(C)CCNC(=O)C(c1ccco1)N(Cc1ccc(F)cc1)C(=O)c1snc(C(N)=O)c1N (stereo not drawn) | inactive |
| COc1cc(C2C(C(=O)c3ccc(C)o3)=C(O)C(=O)N2CCc2ccccc2)ccc1O (stereo not drawn) | inactive |
| NC(=O)c1c(NC(=O)CN2C(=O)CCC2=O)sc2c1CCCCC2 | inactive |
| CC(C)(C)C1CCc2c(sc(NC(=O)c3cccs3)c2C(=O)N2CCCCC2)C1 (stereo not drawn) | inactive |
| CCOC(=O)c1c(NC(=O)Nc2ccc(C)cc2)sc2c1CCN(C)C2 | inactive |
| O=[N+]([O-])c1ccc(-n2nnnc2-c2ccccc2)c([N+](=O)[O-])c1 | inactive |
| CN(C)C(CNC(=O)Nc1cccc(Cl)c1)c1cccnc1 (stereo not drawn) | inactive |
| Cc1cc2c(c(=O)n1C)C(Cc1ccccc1)C(C#N)=C(N)O2 (stereo not drawn) | inactive |
| OC1(c2cccc(C(F)(F)F)c2)CCN(c2ncnc3c2[nH]c2ccccc23)CC1 | inactive |
| COc1ccc2c(c1)CC/C(=C\Nc1ccc3c(c1)OCO3)C2=O | inactive |
| COc1ccc(C2C=C(c3ccc(Cl)cc3)Nc3nc(NC(C)=O)nn32)cc1 (stereo not drawn) | inactive |
| CCCSc1ncc(Cl)c(C(=O)Nc2ccc(S(=O)(=O)N3CC(C)OC(C)C3)cc2)n1 (stereo not drawn) | inactive |
| O=C(NC1CC1)C1=NOC(CNc2ncc(C(F)(F)F)cc2Cl)C1 (stereo not drawn) | inactive |
| O=C(NCc1cccnc1)c1cc2ccccc2oc1=O | inactive |
| CC(=O)N1N=C(c2ccco2)CC1c1ccc(Br)cc1 (stereo not drawn) | inactive |
| O=C1NC(=O)C(=C2CCCCCC2)S1 | inactive |
| Cc1ccc(-c2csc(N=C(N)N)n2)cc1 | inactive |
| Clc1ccc(OCCN2CCN(c3ncnc4sccc34)CC2)cc1 | inactive |
| c1ccc(OCCCN2CCCC2)cc1 | inactive |
| COc1ccc(Br)cc1C(=O)NCc1cccnc1 | inactive |
| Clc1ccccc1OCCn1ccnc1 | inactive |
| NC(=O)N1OCC2COc3ccc4ccccc4c3C21 (stereo not drawn) | inactive |

| Structure (SMILES) | outcome |
| --- | --- |
| Cc1ccccc1CS(=O)(=O)c1snnc1C | inactive |
| O=C(CNC(=O)c1ccco1)OCC(=O)c1ccc2c(c1)CCCC2 | inactive |
| Cc1cc(=O)[nH]c(N/N=C/c2c[nH]c3ccccc23)n1 | inactive |
| Fc1ccc(-c2n[nH]c(=S)n2/N=C/c2c[nH]c3ccccc23)cc1 | inactive |
| CSc1ccc(C(=O)/C=C/c2ccc(N)cc2)cc1 | inactive |
| O=C(O)C1CCCN1S(=O)(=O)c1ccc2[nH]c(=O)c(=O)[nH]c2c1 (stereo not drawn) | inactive |
| Cc1cc(C)c(C#N)c(SCc2cn3ccccc3n2)n1 | inactive |
| CCS(=O)(=O)Nc1cc(C(=O)OC)ccc1C(=O)OC | inactive |
| Cc1ccc(-n2nnnc2SCC(=O)Nc2ncc(Cc3ccccc3Cl)s2)cc1 | inactive |
| CCOc1cc(CNn2cnnc2)ccc1OCC(=O)NC1CCCCC1 | inactive |
| CCN(CCO)Cc1csc2ccccc12 | inactive |
| CCOc1ccccc1OCC(=O)Nc1ccc(S(=O)(=O)Nc2nc(C)cc(C)n2)cc1 | inactive |
| CCOCCCNC(=S)Nc1cc(C)cc(C)c1 | inactive |
| COc1cccc(-c2nc(-c3ccc(Br)o3)no2)c1 | inactive |
| CCN(CC)c1ccc(/C=C(\C#N)C(=O)NCc2ccco2)cc1 | inactive |
| Cc1ccc(NC(=S)NCCc2ccccc2)c(C)c1 | inactive |
| CCc1cccc(NC(=O)CCCSc2nc3ccccc3[nH]2)c1 | inactive |
| Cc1cc(C)cc(-n2c(C)cc(C=C(C#N)C#N)c2C)c1 | inactive |
| CCCc1cnc(NCCNCC(O)COc2ccc(Cl)c(Cl)c2)nc1 (stereo not drawn) | inactive |
| CCC(=O)c1ccc(OCC(O)CNCc2ccc(F)cc2)cc1 (stereo not drawn) | inactive |
| CC(=O)Nc1ccc(NS(=O)(=O)c2ccc3c(c2)n(C)c(=O)n3C)cc1 | inactive |
